Test results as given in PubChem BioAssay.
Active and inactive are the calls of the source.

How the values were obtained:
[1] = optical density shifts of acrAB sulA E. coli – strain DRC41, OD650, 48 h, E. coli filamentation inducer project, primary screen (AID 1152); conditions: higher = more signal, called active from +8 up or from −8 down;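 note: E. coli MC1000 strain DRC41 lacking acrAB efflux pump and sulA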
[2] = probe aLefty1 binding on compound microarray – biochemical, small-molecule microarray, 635/667 nm fluorescence, primary screen (AID 1153); conditions: higher = more signal;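 note: score merges spot fluorescence with signal-to-noise ratio from the scanned slide images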
[3] = plasmodial surface anion channel blockers, osmotic lysis – cell-based, P. falciparum Indochina, OD700, 1 h, primary screen (AID 1154); conditions: P. falciparum Indochina infected RBC osmotic lysis, higher = more signal, called active from +8 up or from −8 down
[4] = plasmodial surface anion channel blockers, osmotic lysis – cell-based, P. falciparum Indochina, OD700, 2 h, primary screen (AID 1155);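 note: lysis reports solute entry through the parasite surface anion channel PSAC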; conditions: P. falciparum Indochina infected erythrocytes, higher = more signal, called active from +8 up or from −8 down
[5] = changes in parasitized red cell lysis, either direction – P. falciparum Indochina, OD700, 3 h, PSAC antagonist project, primary screen (AID 1156); conditions: P. falciparum-infected erythrocytes, osmotic lysis, higher = more signal, called active from +8 up or from −8 down
[6] = plasmodial surface anion channel blockers, osmotic lysis – cell-based, P. falciparum Indochina, OD700, 18 h, primary screen (AID 1157); conditions: P. falciparum Indochina infected erythrocytes, osmotic lysis OD700, 18 h; higher = more signal, called active from +8 up or from −8 down
[7] = S6 kinase pathway phospho-S6 level changes – cell-based, A549, cytoblot, luminescence, serum-stimulated, primary screen (AID 1158); conditions: 5 h, higher = more signal;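 note: serum-stimulated A549 lung adenocarcinoma cells; signal is phosphorylated S6 detected by cytoblot immunostaining with HRP secondary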
[8] = target: NADPH oxidase 2 (Homo sapiens) (UniProt P04839); assay: compounds shifting NOX2 Amplex Red fluorescence – cell-based, HEK293-NOX2, PMA-stimulated, NOX inhibitor project, primary screen (AID 1159); conditions: 45 min, higher = more signal, called active from +8 up or from −8 down; note: test concentration not given here
[9] = target: NADPH oxidase 4 (Homo sapiens) (UniProt Q9NPH5); assay: compounds shifting NOX4 Amplex Red fluorescence – cell-based, HEK293-NOX4, tetracycline-induced, NOX inhibitor project, primary screen (AID 1160); conditions: HEK293-NOX4, Amplex Red H2O2 fluorescence, 45 min; higher = more signal, called active from +8 up or from −8 down
[10] = target: NADPH oxidase 5 (Homo sapiens) (UniProt Q96PH1); assay: compounds shifting NOX5 Amplex Red fluorescence – cell-based, HEK293-NOX5, NOX inhibitor project, primary screen (AID 1161); conditions: HEK293-NOX5, ionomycin, 45 min, higher = more signal
[11] = compound effects on lung adenocarcinoma cell viability – A549, calcein-AM fluorescence, 48 h, basal, profiling panel (AID 1162); conditions: higher = more signal; note: test concentration not given here
[12] = compound effects on differentiated 3T3-L1 adipocyte viability – cell-based, 3T3-L1 adipocytes, calcein-AM fluorescence, 48 h, basal, profiling panel (AID 1163); conditions: 3T3-L1 adipocytes viability, higher = more signal; note: test concentration not given here
[13] = compound effects on hepatocellular carcinoma cell viability – HepG2, calcein-AM fluorescence, 48 h, basal, profiling panel (AID 1164); conditions: higher = more signal; note: test concentration not given here
[14] = compound effects on multiple myeloma cell viability – MM1S, calcein-AM fluorescence, 48 h, basal, profiling panel (AID 1165); conditions: higher = more signal; note: test concentration not given here
[15] = calcein-AM signal in unstimulated myeloma cells – cell-based, calcein-AM fluorescence, 48 h, PK04 Diversity Set, profiling panel (AID 1166); conditions: RPMI8226 myeloma viability, higher = more signal;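 note: cells grown under basal conditions without added stimulus; test concentration not given here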
[16] = JC-1 mitochondrial signal, unstimulated HepG2 cells – cell-based, JC-1 fluorescence, 24 h, 100 nL compound, profiling panel (AID 1167); conditions: HepG2 mitochondrial potential, higher = more signal; note: test concentration not given here
[17] = JC-1 mitochondrial signal, unstimulated adipocytes – cell-based, JC-1 fluorescence, 3T3-L1 adipocytes, 24 h, 100 nL compound, profiling panel (AID 1168); conditions: JC-1 mitochondrial fluorescence, higher = more signal, called active from +8 up or from −8 down; note: test concentration not given here
[18] = JC-1 mitochondrial signal, unstimulated myeloma cells – cell-based, JC-1 fluorescence, RPMI8226, 24 h, 100 nL compound, profiling panel (AID 1169); conditions: JC-1 mitochondrial potential fluorescence, higher = more signal; note: test concentration not given here
[19] = JC-1 mitochondrial signal, unstimulated MM1S myeloma – cell-based, JC-1 fluorescence, 24 h, 100 nL compound, profiling panel (AID 1170); conditions: MM1S mitochondrial potential, higher = more signal; note: test concentration not given here
[20] = resazurin metabolic signal in A549 cells – cell-based, resazurin fluorescence, 24 h, PK04 Diversity Set, profiling panel (AID 1171); conditions: A549 viability, higher = more signal, called active from +8 up or from −8 down; note: test concentration not given here

NADPH oxidase 5 (Homo sapiens), sequence (Q96PH1 whole entry, looked up): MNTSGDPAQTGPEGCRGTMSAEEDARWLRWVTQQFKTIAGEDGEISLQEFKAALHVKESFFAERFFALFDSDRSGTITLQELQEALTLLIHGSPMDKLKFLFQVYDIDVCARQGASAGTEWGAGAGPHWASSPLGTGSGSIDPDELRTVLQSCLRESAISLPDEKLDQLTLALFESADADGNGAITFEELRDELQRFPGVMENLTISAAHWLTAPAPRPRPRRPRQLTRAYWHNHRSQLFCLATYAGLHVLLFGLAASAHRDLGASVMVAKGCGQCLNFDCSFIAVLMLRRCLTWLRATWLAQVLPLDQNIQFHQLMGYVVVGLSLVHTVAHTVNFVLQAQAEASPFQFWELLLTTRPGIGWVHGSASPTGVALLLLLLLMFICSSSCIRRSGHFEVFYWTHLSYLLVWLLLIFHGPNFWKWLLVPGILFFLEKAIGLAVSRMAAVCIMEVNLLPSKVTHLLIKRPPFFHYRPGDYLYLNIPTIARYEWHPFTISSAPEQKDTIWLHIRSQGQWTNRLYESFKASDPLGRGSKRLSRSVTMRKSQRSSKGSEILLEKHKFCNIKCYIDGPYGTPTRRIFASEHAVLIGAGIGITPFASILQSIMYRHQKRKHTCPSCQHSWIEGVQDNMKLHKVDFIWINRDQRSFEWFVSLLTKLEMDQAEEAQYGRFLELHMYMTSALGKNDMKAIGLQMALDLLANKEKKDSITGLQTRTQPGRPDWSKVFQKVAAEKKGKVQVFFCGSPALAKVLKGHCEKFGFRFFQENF
NADPH oxidase 4 (Homo sapiens), sequence (Q9NPH5 whole entry, looked up): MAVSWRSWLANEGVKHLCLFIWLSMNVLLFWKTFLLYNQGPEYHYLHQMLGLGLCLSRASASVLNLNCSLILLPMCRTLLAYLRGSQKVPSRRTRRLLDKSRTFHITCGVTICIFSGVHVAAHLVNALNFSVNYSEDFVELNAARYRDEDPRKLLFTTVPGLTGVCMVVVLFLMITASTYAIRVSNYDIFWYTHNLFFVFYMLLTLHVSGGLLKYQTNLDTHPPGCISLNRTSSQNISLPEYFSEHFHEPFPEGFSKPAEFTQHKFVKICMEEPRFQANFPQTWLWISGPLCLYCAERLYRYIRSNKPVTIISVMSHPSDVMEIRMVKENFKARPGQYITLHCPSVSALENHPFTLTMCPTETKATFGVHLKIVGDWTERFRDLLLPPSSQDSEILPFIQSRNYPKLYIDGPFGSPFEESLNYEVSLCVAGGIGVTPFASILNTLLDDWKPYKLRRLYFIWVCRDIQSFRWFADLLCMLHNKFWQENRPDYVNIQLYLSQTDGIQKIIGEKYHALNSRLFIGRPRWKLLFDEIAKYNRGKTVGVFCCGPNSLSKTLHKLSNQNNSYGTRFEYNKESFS
NADPH oxidase 2 (Homo sapiens), sequence (P04839 whole entry, looked up): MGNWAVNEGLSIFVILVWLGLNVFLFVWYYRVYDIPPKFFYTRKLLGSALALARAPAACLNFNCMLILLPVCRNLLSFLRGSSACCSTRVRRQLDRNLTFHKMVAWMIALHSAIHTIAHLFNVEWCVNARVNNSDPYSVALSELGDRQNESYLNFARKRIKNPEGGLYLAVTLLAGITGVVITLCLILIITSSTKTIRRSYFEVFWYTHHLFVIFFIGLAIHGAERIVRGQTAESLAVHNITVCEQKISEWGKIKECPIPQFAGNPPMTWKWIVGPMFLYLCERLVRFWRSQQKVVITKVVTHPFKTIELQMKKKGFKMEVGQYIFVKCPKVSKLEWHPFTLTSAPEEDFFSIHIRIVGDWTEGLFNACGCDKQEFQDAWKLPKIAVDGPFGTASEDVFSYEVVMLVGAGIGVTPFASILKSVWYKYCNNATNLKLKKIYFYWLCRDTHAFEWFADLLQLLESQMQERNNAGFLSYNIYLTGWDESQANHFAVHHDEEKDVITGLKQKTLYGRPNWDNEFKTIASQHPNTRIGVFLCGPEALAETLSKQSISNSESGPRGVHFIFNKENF

SMILES	z-score [1]	composite z-score [2]	z-score [3]	z-score [4]	z-score [5]	z-score [6]	z-score [7]	z-score [8]	z-score [9]	z-score [10]	z-score [11]	z-score [12]	z-score [13]	z-score [14]	z-score [15]	z-score [16]	z-score [17]	z-score [18]	z-score [19]	z-score [20]
COC(=O)[C@H](C)NC(=O)CCC1CC(OC(=O)NCCc2ccc(F)cc2)CC2(CCCC(COC(=O)NCCC(C)C)O2)O1 (stereo not given in full)	-0.484 (inactive)	0.0844	21.1 (active)	4.7 (inactive)	0.0444 (inactive)	0.266 (inactive)	1.14	0.341 (inactive)	0.302 (inactive)	-0.385	1.22	0.464	-0.814	-3.65	-0.883	-0.591	0.521 (inactive)	0.198	-1.51	0.693 (inactive)
COC(=O)[C@@H]1CC[C@H](C)[C@@H](c2ccc(C)cc2)N1C(=O)c1ccc(C=NO[C@H](C)c2cn([C@H](CO)Cc3ccccc3)nn2)cc1	-0.25 (inactive)	0.342	18.8 (active)	2.92 (inactive)	1.91 (inactive)	1.25 (inactive)	-0.0872	-0.0504 (inactive)	-0.591 (inactive)	-1.71	0.354	0.747	-1.31	0.005	-2.98	-0.701	-1.55 (inactive)	-0.041	0.697	-0.0166 (inactive)
CO[C@H]1COC(=O)CC=C[C@H](C)[C@@H](OC)COC(=O)[C@@H](C)COC(=O)CC=C[C@@H]1C	-0.513 (inactive)	-0.193	-0.435 (inactive)	0.106 (inactive)	0.033 (inactive)	-0.213 (inactive)	-0.0875	-1.46 (inactive)	0.28 (inactive)	0.18	-0.0895	1.19	0.389	0.242	0.21	0.429	0.673 (inactive)	-0.296	1.01	0.455 (inactive)
CC(C)[C@@H](OCc1ccccc1)[C@H](C)C=NOC[C@@H](O)COCc1ccco1	0.776 (inactive)	-0.866	0.726 (inactive)	-0.332 (inactive)	-0.302 (inactive)	-0.0498 (inactive)	0.0388	-0.0623 (inactive)	0.402 (inactive)	-0.548	-0.695	0.0863	-0.893	-1.05	-1.09	-1.83	-1.25 (inactive)	-0.298	-0.368	-0.185 (inactive)
CCN1C(=O)[C@@H]2[C@H]3C(=CC[C@@H]2C1=O)C1(OCCCO1)[C@H]1O[C@H]1[C@H]3O	-0.721 (inactive)	0.167	27.2 (active)	12.1 (active)	1.38 (inactive)	1.18 (inactive)	-0.295	0.104 (inactive)	-5.5 (inactive)	-5.86	-4.56	-1.03	-4.61	-3.56	-3.24	-3.62	-5.63 (inactive)	-1.04	-3.04	-3.14 (inactive)
CCOC(=O)[C@H](CC(C)C)NC(=O)CCC1CC(OC(=O)NCCc2ccc(F)cc2)CC2(CCCC(COC(=O)NCC(c3ccccc3)c3ccccc3)O2)O1 (stereo not given in full)	-1.18 (inactive)	-0.147	4 (inactive)	-0.523 (inactive)	0.784 (inactive)	-0.316 (inactive)	0.0441	1.47 (inactive)	1.88 (inactive)	1.52	0.0775	0.0775	-0.912	-0.325	0.497	-0.898	-0.516 (inactive)	0.872	-0.019	0.171 (inactive)
COC(=O)[C@H]1O[C@@H](c2c(OC)c(OC)c(C)c(OC)c2OC)[C@H](C)[C@@H](O)[C@H]1C	0.855 (inactive)	-0.0505	0.516 (inactive)	0.183 (inactive)	0.92 (inactive)	0.587 (inactive)	0.817	0.933 (inactive)	0.792 (inactive)	0.194	1.2	-0.302	0.825	1	1.36	0.438	0.61 (inactive)	-0.398	-0.848	-1.27 (inactive)
CO[C@H]1COC(=O)[C@@H](C)COC(=O)[C@H](C)NC(=O)CC=C[C@H]1C	-0.0819 (inactive)	-0.0186	-0.0875 (inactive)	0.725 (inactive)	0.76 (inactive)	0.403 (inactive)	-0.144	1.72 (inactive)	0.315 (inactive)	0.895	-0.235	0.18	0.314	0.0766	0.235	0.631	0.118 (inactive)	-0.693	0.86	0.488 (inactive)
O=C1C[C@@H](O)[C@@H](O)[C@@H]2[C@@H]3C(=O)N(Cc4ccc5c(c4)OCO5)C(=O)[C@@H]3CC[C@H]12	-0.116 (inactive)	-0.104	1.52 (inactive)	0.14 (inactive)	-0.582 (inactive)	0.207 (inactive)	-0.196	-0.148 (inactive)	0.314 (inactive)	-0.36	0.474	1.46	0.517	0.0737	-0.0121	-0.0331	-0.221 (inactive)	0.522	1.37	-0.0495 (inactive)
C[C@H]1COC(=O)[C@@H]2CCCN2C(=O)[C@@H](C)COC(=O)[C@H](Cc2ccccc2)NC1=O	-0.0891 (inactive)	-0.394	0.115 (inactive)	-0.29 (inactive)	0.968 (inactive)	0.22 (inactive)	0.413	-0.45 (inactive)	-0.114 (inactive)	-0.272	-0.398	-0.501	-0.501	0.119	-0.364	0.278	-0.906 (inactive)	-0.287	-0.825	0.264 (inactive)
C#CCCCON=C1C[C@@H](O)[C@@H](O)[C@@H]2[C@@H]3C(=O)N(CCC(=O)OCC)C(=O)[C@@H]3CC[C@H]12	0.756 (inactive)	0.105	1.08 (inactive)	-1.4 (inactive)	0.792 (inactive)	-1.51 (inactive)	1.76	-2.03 (inactive)	0.213 (inactive)	-0.949	0.278	0.73	0.249	-0.0993	0.111	0.0972	-0.367 (inactive)	0.0174	-1.36	-1.11 (inactive)
COc1ccc(O[C@H]2C=C[C@@H](c3ccccc3)O[C@@H]2COC(=O)CCC(C)=NOC[C@@H](O)[C@H]2O[C@@H]3OC(C)(C)O[C@@H]3[C@H]2O)cc1	-1.89 (inactive)	0.0004	4.09 (inactive)	1.12 (inactive)	1.11 (inactive)	0.662 (inactive)	0.332	-1.42 (inactive)	0.0675 (inactive)	-1.42	1.11	-0.519	0.26	0.152	-0.0547	-0.42	0.157 (inactive)	-0.299	-0.199	0.138 (inactive)
CCOC(=O)[C@H](CC(C)C)NC(=O)CCC1CC(OC(=O)NCc2cccc3ccccc23)CC2(CCCC(COC(=O)NCCOc3ccccc3)O2)O1 (stereo not given in full)	0.288 (inactive)	-0.372	-1.67 (inactive)	-0.658 (inactive)	-2.05 (inactive)	-0.391 (inactive)	-0.305	0.711 (inactive)	0.635 (inactive)	0.534	2.15	0.519	0.335	-1.32	-0.273	1	0.661 (inactive)	-0.763	-0.985	1.33 (inactive)
CC(C)=CCCC(C)=CCON=C1C[C@@H](O)[C@@H](O)[C@@H]2[C@@H]3C(=O)N(C(C)(C)C)C(=O)[C@@H]3CC[C@@H]12	-1.31 (inactive)	0.167	1.43 (inactive)	0.761 (inactive)	0.916 (inactive)	0.821 (inactive)	-0.227	-1.14 (inactive)	-1.2 (inactive)	-0.411	0.0392	0.523	0.121	-1.09	-0.562	-0.279	-0.365 (inactive)	-0.231	0.947	-1.03 (inactive)
Cc1cc2c(nc1C)CCCCN2CC(C)ON=C[C@@H](C)[C@H](OCc1ccccc1)C(C)C (stereo not given in full)	-0.0958 (inactive)	-0.8	1.34 (inactive)	0.147 (inactive)	0.472 (inactive)	0.171 (inactive)	-0.732	-0.892 (inactive)	-0.45 (inactive)	-3.3	-0.672	-0.44	-1.27	-2.94	-3.77	-1.91	-1.4 (inactive)	-0.262	0.034	4.05 (inactive)
CC(C)(C)N1C(=O)[C@H]2[C@H]3[C@H](O)[C@H](O)CC(=NO[C@@H]4O[C@H](CO)[C@@H](O)[C@H](O)[C@H]4O)[C@H]3CC[C@H]2C1=O	-1.73 (inactive)	-0.193	5.45 (inactive)	1.46 (inactive)	1.01 (inactive)	1.24 (inactive)	-0.527	0.192 (inactive)	-0.912 (inactive)	-3.69	-2.09	1.08	-2.16	-2.93	-3.96	-1.68	-1.81 (inactive)	-0.344	-0.447	-0.817 (inactive)
O=C1CCCC=C1C(O)CCCCBr (stereo not given)	0.549 (inactive)	0.155	3.79 (inactive)	1.15 (inactive)	1.02 (inactive)	0.759 (inactive)	0.231	-0.772 (inactive)	0.241 (inactive)	-0.921	-1.75	0.593	-4.6	-3.52	-3.71	-0.504	0.482 (inactive)	-0.967	-3.04	-2.06 (inactive)
CC(CCN1CCCCc2nc(C)c(C)cc21)=NO[C@H](C)c1cn([C@H](CO)Cc2ccccc2)nn1	0.285 (inactive)	-0.0162	2.87 (inactive)	1.16 (inactive)	0.758 (inactive)	0.589 (inactive)	-0.286	-0.939 (inactive)	0.0532 (inactive)	0.477	0.277	0.72	-0.386	0.607	-1.4	-0.969	-2.1 (inactive)	0.686	-0.457	-0.0266 (inactive)
